The values that follow come from ChEMBL document CHEMBL1961873, “Compounds: GSK PKIS; Assays: Nanosyn kinase panel” (2012).
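Further: values given as mean percent inhibition.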

The assay concerns the target T1, Mitogen-activated protein kinase kinase kinase kinase 2 (Homo sapiens) (UniProt Q12851).
T1 sequence (whole entry): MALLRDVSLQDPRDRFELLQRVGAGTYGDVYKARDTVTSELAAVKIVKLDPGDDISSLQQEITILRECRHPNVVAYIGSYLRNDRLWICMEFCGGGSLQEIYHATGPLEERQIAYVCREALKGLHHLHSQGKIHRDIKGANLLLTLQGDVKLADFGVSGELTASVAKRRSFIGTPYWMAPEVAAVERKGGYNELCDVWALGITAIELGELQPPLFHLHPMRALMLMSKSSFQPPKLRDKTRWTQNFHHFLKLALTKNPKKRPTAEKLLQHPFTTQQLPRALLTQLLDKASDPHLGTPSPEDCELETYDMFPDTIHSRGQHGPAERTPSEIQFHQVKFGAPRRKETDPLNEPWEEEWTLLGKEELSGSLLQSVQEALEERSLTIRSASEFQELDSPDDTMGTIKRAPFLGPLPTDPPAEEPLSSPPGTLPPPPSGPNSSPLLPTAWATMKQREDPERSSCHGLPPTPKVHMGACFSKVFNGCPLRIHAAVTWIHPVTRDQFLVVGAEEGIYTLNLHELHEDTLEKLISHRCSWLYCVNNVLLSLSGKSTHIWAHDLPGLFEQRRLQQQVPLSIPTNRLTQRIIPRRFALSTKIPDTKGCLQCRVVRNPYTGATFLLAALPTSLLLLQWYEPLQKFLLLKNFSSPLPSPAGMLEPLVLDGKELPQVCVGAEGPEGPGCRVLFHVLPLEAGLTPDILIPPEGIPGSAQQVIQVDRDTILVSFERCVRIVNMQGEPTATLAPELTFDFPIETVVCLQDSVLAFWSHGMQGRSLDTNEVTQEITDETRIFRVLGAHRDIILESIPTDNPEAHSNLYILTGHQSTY
The following applies: at 0.1 µM.
By inhibition is commonly meant the relative decrease from the control value, in per cent. Consider `NC(=O)c1ccc(Oc2nccc(-c3c(-c4ccc(F)cc4)ncn3C3CCNCC3)n2)cc1`, for which the inhibition is -0.61%.

In the case of `Fc1ccc(-c2ncn(CCCN3CCOCC3)c2-c2ccncc2)cc1`, the inhibition is 2.31%.

Turning to `COc1cccc(/C=N/Nc2ncnc3c2cnn3-c2cccc(OC)c2)c1`, the inhibition was -0.07%.

Take `N#Cc1ccc(Oc2nccc(-c3c(-c4ccc(F)cc4)ncn3C3CCNCC3)n2)cc1`: the inhibition is 0.91%.

Turning to `COc1ccc(-c2ccc3c(NC(=O)C4CC4)n[nH]c3n2)cc1`, the inhibition is 1.22%.

For the molecule `O=C(Nc1n[nH]c2cc(-c3ccccc3)ccc12)C1CC1`, the inhibition worked out at 1.56%.

Consider `COC(=O)Nc1nc2ccc(Sc3ccc(NC(=O)Nc4cc(C(F)(F)F)ccc4F)cc3)cc2[nH]1`, for which the inhibition was determined as 7.11%.

With `CN(c1ccc(NC(=O)Nc2c(Cl)cccc2Cl)cc1)c1ccnc(Nc2cccc(CS(C)(=O)=O)c2)n1`, the inhibition was determined as 11.5%.

In the case of `O=C1Nc2ccc(I)cc2C1=Cc1cc(Br)c(O)c(Br)c1`, the inhibition came out at 0.93%.

Consider `Clc1ccc(CNc2nccc(-c3cnn4ncccc34)n2)cc1`, for which the inhibition came to 2.75%.

On to `C/C(Nc1ccc(S(N)(=O)=O)cc1)=C1/C(=O)Nc2ccccc21`, for which the inhibition came to 1.58%.

In the case of `CCc1nccc2c1nc(-c1nonc1N)n2CC`, the inhibition was found to be 2.12%.

With `NC(=O)c1cc(-c2ccncc2)cc(-c2ccccc2)c1N`, the inhibition came to 0.27%.

Regarding `COc1cc(Nc2ncc(-c3ccccc3)o2)cc(OC)c1OC`, the inhibition is 2.15%.

With `NS(=O)(=O)c1ccc(N/N=C2\C(=O)Nc3ccc(-c4cnco4)cc32)cc1`, the inhibition is 1.49%.

For the molecule `COc1cc2ncn(-c3cc(OCCc4ccccc4)c(C(N)=O)s3)c2cc1OC`, the inhibition turned out to be 1.21%.

Turning to `Cc1nnc(-c2ccc(C)c(-c3ccc(C(=O)NCc4ccc(Cl)cc4)cc3)c2)o1`, the inhibition is 1.46%.

Consider `C#Cc1cccc(Nc2ncnc3ccc(OCCCCNCCS(C)(=O)=O)cc23)c1`, for which the inhibition came out at 1.44%.

With `COc1cccc(-n2cnc3c(N/N=C/c4ccncc4)ncnc32)c1`, the inhibition worked out at 1.19%.

Regarding `COc1ccc2cc(-c3c(-c4ccncc4)nc(-c4ccc(S(C)(=O)=O)cc4C)n3C)ccc2c1`, the inhibition was 0.86%.

Turning to `COc1ccc2ncn(-c3cc(O[C@H](C)c4ccccc4Cl)c(C(N)=O)s3)c2c1`, the inhibition turned out to be 1.91%.

With `O=C1NC(=O)C(c2cccc(Cl)c2)=C1Nc1ccc(Cl)c(C(=O)O)c1`, the inhibition was determined as 0.39%.

For the molecule `CN1CCN(CCCNc2nc3ccc(Oc4ccc(NC(=O)Nc5cc(C(F)(F)F)ccc5F)cc4)cc3[nH]2)CC1`, the inhibition came out at 3.12%.

Turning to `C[C@@H](Oc1cc(-n2cnc3ccc(OC4CCN(C)CC4)cc32)sc1C(N)=O)c1ccccc1Cl`, the inhibition is 2.18%.

As for `c1ccc(Oc2ccc(Nc3ncc(-c4ccccc4)o3)cc2)cc1`, the inhibition came to 1.08%.

`CN(C)CCCNc1nccc(-c2c(-c3ccc(F)cc3)nn3cc(C(F)(F)F)ccc23)n1`: the inhibition is 4.09%.

With `COc1cc2ncn(-c3cc(OCc4ccccc4C(F)(F)F)c(C(C)=O)s3)c2cc1OC`, the inhibition came out at 2.18%.

Regarding `COc1ccc2cc(-c3c(-c4ccncc4)nc(-c4ccc([S+](C)[O-])cc4C)n3C)ccc2c1` (centres undefined), the inhibition is -0.16%.

In the case of `Fc1ccc(-c2ncn(C3CCNCC3)c2-c2ccnc(Oc3ccc4c(c3)OCO4)n2)cc1`, the inhibition is 1.35%.

As for `NC(=O)c1cc(-c2ccc(F)cc2)cc(-c2ccncc2)c1N`, the inhibition came to 0.12%.

In the case of `CCC(=O)Nc1ccc(C)c(-c2ccc(C(=O)NCC3CC3)cc2)c1`, the inhibition was found to be 0.41%.

`c1ccc(-c2n[nH]cc2-c2ccnc(-c3ccc(OCCN4CCOCC4)cc3)c2)nc1`: the inhibition came to 6.4%.

As to `O=C(NCC1CC1)c1ccc(-c2cccc(C(=O)NC3CC3)c2)cc1`, the inhibition was found to be 1.43%.

Regarding `NC(=O)Cc1ccccc1Oc1nccc(-c2c(-c3ccc(F)cc3)ncn2C2CCNCC2)n1`, the inhibition amounted to 0.65%.
